Records with an inconclusive call do not appear. Calls of active or inactive are those of the source. Calls follow the shape of the dose curve; as a rule, active = well fitted activation curve with a large enough effect in the signal ratio in the repeat runs (not every such curve was filed as active); inconclusive = weak or mixed curves, or effect the other way; inactive = no such curve, though single readings can be large or run the other way; the % refers to the signal ratio.
What follows are compounds tested against Peroxisome proliferator-activated receptor gamma (Homo sapiens) (UniProt P37231) (assay: qHTS assay to identify small molecule agonists of the peroxisome proliferator-activated receptor gamma (PPARg) signaling pathway (AID 743094)). Details: HEK293H PPARg-UAS-bla, beta-lactamase FRET ratio, 17 h; series mostly up to 57 µM; activation: at the top concentration.
Sequence of Peroxisome proliferator-activated receptor gamma (Homo sapiens) (P37231 whole entry, looked up): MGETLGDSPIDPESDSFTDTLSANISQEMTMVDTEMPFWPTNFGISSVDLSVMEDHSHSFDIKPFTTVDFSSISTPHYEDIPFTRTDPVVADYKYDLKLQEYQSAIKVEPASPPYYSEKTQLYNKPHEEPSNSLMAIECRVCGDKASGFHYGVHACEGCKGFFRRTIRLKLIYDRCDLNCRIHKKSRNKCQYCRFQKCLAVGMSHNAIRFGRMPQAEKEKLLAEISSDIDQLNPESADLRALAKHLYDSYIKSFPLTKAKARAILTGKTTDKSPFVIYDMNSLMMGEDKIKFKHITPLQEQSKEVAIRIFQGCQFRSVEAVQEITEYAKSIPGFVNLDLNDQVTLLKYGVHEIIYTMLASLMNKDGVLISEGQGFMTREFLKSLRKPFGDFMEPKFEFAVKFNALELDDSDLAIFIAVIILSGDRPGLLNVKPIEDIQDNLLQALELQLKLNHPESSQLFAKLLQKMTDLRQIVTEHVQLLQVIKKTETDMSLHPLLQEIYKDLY
In short: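 Agonism was assessed in a beta-lactamase reporter system, HEK293H cells with a stably integrated UAS-bla construct under PPARg control; the 17 h treatment at 37C preceded a 1 h room-temperature FRET substrate read.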
% is scaled to controls: 0 for no effect and ±100 for the full control effect.

SMILES	outcome	activation
COCC(C)O (stereo not drawn)	inactive	
O=S(=O)(O)CCS	inactive	
O=C1O[C@H](CO)[C@@H](O)[C@H](O)[C@H]1O	inactive	
OC1CCCC1	inactive	
CCCCCCCCCCCCOCC1CO1 (stereo not drawn)	inactive	
O=[N+]([O-])C(CO)(CO)CO	inactive	
C=C(C)C(=O)OCCCCCCCCCCCC	inactive	
CCCCCCCCC		-2.56% (inactive)
OC[C@@H](O)[C@@H](O)[C@H](O)[C@@H](O)CO	inactive	
NCCc1ccc(O)c(O)c1	inactive	
c1ccc2ccccc2c1	inactive	
C=C(C)C(=O)OCCC[Si](OC)(OC)OC	inactive	
NCc1cccc(CN)c1	inactive	
CC1CC(OC(=O)c2ccccc2O)CC(C)(C)C1 (stereo not drawn)	inactive	
CC1(C)CC(N=C=O)CC(C)(CN=C=O)C1 (stereo not drawn)		1.06% [at 78.9 µM] (inactive)
CCOC(=O)/C=C\C(=O)OCC	inactive	
CC[Si](OC(C)=O)(OC(C)=O)OC(C)=O	inactive	
CCCCOCCO	inactive	
CCOC(=O)[C@H](CCc1ccccc1)N[C@@H](C)C(=O)N1Cc2ccccc2C[C@H]1C(=O)O	inactive	

SMILES	outcome	activation
Clc1ccc(Cl)c(Cl)c1Cl	inactive	
COC(=O)c1ccc(C(=O)OC)cc1	inactive	
Nc1c(S(=O)(=O)O)cc(Br)c2c1C(=O)c1ccccc1C2=O	inactive	
NS(=O)(=O)c1cc2c(cc1Cl)NC=NS2(=O)=O	inactive	
CCCCCCOC(C)=O	inactive	
OCC1CCCO1 (stereo not drawn)	inactive	
CCOC(=O)C1OC1c1ccccc1 (stereo not drawn)		1.04% (inactive)
CC(C)(N=C=O)c1cccc(C(C)(C)N=C=O)c1		10.8% (inactive)
CCCCOCCOCCOC(=O)CCCCC(=O)OCCOCCOCCCC	inactive	
CS(=O)(=O)c1ccc([C@@H](O)[C@@H](CO)NC(=O)C(Cl)Cl)cc1	inactive	
CCC(C)C=O (stereo not drawn)	inactive	
COCC(=O)O	inactive	
CC(C)(CO)COC(=O)C(C)(C)CO	inactive	
C=C(C)C(=O)OCC(CC)(COC(=O)C(=C)C)COC(=O)C(=C)C	inactive	
Clc1cc(Cl)c(Cl)cc1Cl	inactive	
CCCCCCC(C)(C)S	inactive	
CC1Cc2ccccc2N1NC(=O)c1ccc(Cl)c(S(N)(=O)=O)c1 (stereo not drawn)	inactive	
CN(C)c1cccc(O)c1	inactive	
O=C(Cl)c1c(Cl)c(Cl)c(C(=O)Cl)c(Cl)c1Cl	inactive	

From PubChem BioAssay (Tox21)
